Where “and” joins values, the source holds several entries; their conditions need not be identical. Equal entries are not always repeated. Results filed as inconclusive are left out. The source holds several records for some structures; these can differ, active in one and inactive in another. Calls of active or inactive are those of the source. Unless noted, the call rests on the fitted dose curve.
What was measured:
[1] = molecular target: Cytochrome P450 3A4 (Homo sapiens) (UniProt P08684); assay: qHTS Assay for Inhibitors and Substrates of Cytochrome P450 3A4 (AID 884; active means well fitted curve in the direction sought with a large enough effect; an effect the other way counts as inactive or inconclusive; further: nearly all actives have a fitted effect of over 50% in size; further: potency means the concentration at half of the fitted maximal effect)
Chain of Cytochrome P450 3A4 (Homo sapiens) (P08684 whole entry, looked up): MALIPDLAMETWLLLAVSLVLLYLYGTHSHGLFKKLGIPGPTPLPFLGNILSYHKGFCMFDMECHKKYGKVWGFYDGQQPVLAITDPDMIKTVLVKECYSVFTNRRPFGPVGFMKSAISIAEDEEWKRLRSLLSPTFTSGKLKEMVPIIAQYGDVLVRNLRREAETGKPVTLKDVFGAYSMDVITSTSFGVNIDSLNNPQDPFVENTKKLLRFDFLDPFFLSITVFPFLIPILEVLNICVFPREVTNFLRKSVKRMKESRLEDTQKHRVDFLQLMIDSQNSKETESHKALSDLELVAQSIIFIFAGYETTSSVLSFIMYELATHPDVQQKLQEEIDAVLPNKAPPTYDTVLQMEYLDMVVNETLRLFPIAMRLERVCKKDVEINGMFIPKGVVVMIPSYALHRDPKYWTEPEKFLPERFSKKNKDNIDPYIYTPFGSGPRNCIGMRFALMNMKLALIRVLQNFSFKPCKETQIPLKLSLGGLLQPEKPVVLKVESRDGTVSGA
Summary of the method: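 Luminescent readout of luciferin produced by CYP3A4 (20 nM) dealkylation of Luciferin-PPXE, 25 uM (its KM). NADPH-driven reaction ran 60 min at RT after 10 min compound preincubation; data scaled to 57 uM ketoconazole as 100% inhibition.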

[2] = MultiTox-Fluor Cytotoxicity Assay - LYMP1-001 - Live Cells (AID 947; active means well fitted curve in the direction sought with a large enough effect; an effect the other way counts as inactive or inconclusive;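 further: 0% = DMSO only and full inhibition = tetraoctylammonium bromide control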)
[3] = MultiTox-Fluor Cytotoxicity Assay - LYMP1-002 - Dead Cells (AID 960; active means well fitted curve in the direction sought with a large enough effect; an effect the other way counts as inactive or inconclusive;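 further: 0% = DMSO and 100% = tetraoctylammonium bromide; nearly all actives have a fitted effect of over 60% in size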)
Summary of the method: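 Cells were plated, rested 5 hr, then treated with compound dilution series for 16 hr at 37 C. After adding substrate reagent and 60 min at room temperature, dead-cell protease fluorescence gave concentration-response curves fitted by the Hill equation.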

[4] = molecular target: Estrogen receptor (Homo sapiens) (UniProt P03372); assay: qHTS assay for small molecule antagonists of estrogen receptor alpha signaling (AID 588513; active means well fitted curve in the direction sought with a large enough effect in the signal ratio, with a control signal flat, not every such curve was filed as active; the % refers to the signal ratio; further: on the % scale 0 is the no-effect control and ±100 the full control effect)
Chain of Estrogen receptor (Homo sapiens) (P03372 whole entry, looked up): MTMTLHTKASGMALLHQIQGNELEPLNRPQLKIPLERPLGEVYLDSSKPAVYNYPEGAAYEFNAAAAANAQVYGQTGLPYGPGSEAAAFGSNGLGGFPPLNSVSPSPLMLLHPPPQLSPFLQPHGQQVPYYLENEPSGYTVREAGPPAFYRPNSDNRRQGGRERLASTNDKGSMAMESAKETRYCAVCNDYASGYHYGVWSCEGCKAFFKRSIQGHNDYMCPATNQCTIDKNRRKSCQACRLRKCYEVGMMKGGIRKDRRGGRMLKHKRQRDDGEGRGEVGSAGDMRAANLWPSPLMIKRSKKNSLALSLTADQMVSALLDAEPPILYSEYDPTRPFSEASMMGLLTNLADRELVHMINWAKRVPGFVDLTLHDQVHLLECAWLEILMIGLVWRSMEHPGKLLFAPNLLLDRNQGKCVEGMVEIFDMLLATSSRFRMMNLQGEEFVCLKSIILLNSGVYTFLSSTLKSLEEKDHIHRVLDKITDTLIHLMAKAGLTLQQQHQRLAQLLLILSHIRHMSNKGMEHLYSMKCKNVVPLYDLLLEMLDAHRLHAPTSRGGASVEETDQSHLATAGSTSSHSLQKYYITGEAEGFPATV
Summary of the method: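 Cells were plated at 5000/well and incubated 4 h at 37 C. Compounds were added as 1:2 dilution series, duplicates. 17-beta-estradiol (0.5nM final) was added for 18 h before CCF4 detection.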

[5] = molecular target: Estrogen receptor (Homo sapiens) (UniProt P03372); assay: qHTS assay for small molecule agonists of estrogen receptor alpha signaling (AID 588514);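 further: 0% = vehicle only and 100% = reference agonist; nearly all actives have a fitted effect of over 70% in size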
Summary of the method: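 Efficacy is expressed against 20 nM 17-beta-estradiol (100%) and DMSO basal (0%); EC50 from Hill equation. Assay: beta-lactamase reporter in ER-alpha-UAS-bla HEK 293 cells, 18 h compound incubation, CCF4 detection.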

[6] = molecular target: Glucocorticoid receptor (Homo sapiens) (UniProt P04150); assay: qHTS assay for small molecule agonists of glucocorticoid receptor signaling (AID 588532; active means well fitted curve in the direction sought with a large enough effect in the signal ratio, with a control signal flat; the % refers to the signal ratio;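 further: 100% = dexamethasone at 0.1 µM and 0% = DMSO only wells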); details: HeLa MMTV-bla, beta-lactamase ratio, agonist, 18 h; stronger effect = higher value; percent of dexamethasone control, DMSO zero
Chain of Glucocorticoid receptor (Homo sapiens) (P04150 whole entry, looked up): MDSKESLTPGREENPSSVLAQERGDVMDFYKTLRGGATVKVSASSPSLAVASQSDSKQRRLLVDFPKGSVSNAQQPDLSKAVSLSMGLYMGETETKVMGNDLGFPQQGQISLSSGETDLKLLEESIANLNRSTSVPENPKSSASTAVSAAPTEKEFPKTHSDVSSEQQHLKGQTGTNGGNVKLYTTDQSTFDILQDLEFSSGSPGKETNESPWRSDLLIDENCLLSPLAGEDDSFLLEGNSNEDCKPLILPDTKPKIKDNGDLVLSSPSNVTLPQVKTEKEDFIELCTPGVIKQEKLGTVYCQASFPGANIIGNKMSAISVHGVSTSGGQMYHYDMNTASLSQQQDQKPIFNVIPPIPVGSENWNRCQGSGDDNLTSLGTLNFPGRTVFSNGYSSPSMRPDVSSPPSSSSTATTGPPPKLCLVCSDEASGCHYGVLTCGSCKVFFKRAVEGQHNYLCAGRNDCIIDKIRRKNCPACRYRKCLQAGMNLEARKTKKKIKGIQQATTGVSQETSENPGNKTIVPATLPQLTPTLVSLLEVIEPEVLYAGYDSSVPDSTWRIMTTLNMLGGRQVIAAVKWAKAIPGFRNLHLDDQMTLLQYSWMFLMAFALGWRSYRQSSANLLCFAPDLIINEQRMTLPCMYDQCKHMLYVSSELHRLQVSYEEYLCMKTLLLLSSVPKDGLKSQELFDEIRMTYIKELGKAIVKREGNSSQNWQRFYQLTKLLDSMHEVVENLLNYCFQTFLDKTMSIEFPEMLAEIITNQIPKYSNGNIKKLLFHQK
Summary of the method: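 Titration series, up to 92 uM, applied to GRE-bla HeLa cells for 18 h at 37 C. Detection by CCF4 FRET substrate after 2 h at RT.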

[7] = molecular target: Peroxisome proliferator-activated receptor gamma (Homo sapiens) (UniProt P37231); assay: qHTS assay for small molecule agonists of peroxisome proliferator-activated receptor gamma signaling (AID 588536; active means well fitted curve in the direction sought with a large enough effect in the signal ratio, with a control signal flat, not every such curve was filed as active; the % refers to the signal ratio;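 further: 0% = DMSO basal wells and 100% = rosiglitazone at 2 µM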)
Chain of Peroxisome proliferator-activated receptor gamma (Homo sapiens) (P37231 whole entry, looked up): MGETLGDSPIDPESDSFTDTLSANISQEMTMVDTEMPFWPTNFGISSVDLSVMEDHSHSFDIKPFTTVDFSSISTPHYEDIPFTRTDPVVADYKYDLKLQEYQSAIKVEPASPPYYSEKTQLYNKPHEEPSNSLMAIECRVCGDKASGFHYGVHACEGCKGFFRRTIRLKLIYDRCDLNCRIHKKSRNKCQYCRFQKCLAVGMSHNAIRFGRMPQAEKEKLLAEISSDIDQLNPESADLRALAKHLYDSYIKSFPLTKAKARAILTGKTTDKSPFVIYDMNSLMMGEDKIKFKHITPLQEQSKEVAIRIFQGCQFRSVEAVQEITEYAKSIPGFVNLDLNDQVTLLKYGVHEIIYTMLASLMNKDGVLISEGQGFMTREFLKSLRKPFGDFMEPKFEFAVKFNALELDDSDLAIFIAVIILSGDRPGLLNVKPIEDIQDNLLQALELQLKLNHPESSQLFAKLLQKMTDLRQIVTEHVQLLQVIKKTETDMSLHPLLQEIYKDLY
Summary of the method: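 Cells were plated and held 6–6.5 h at 37 C, then compounds were added as a titration series. After a further 16 h, CCF4 dye was loaded for 2 h at room temperature and emission at 460/530 nm recorded.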

[8] = molecular target: Vitamin D3 receptor (Homo sapiens) (UniProt P11473); assay: qHTS assay for small molecule antagonists of vitamin D receptor signaling (AID 588541);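 further: receptor activated by calcitriol during compound treatment; series mostly up to about 77 µM; on the % scale 0 is the no-effect control and ±100 the full control effect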
Chain of Vitamin D3 receptor (Homo sapiens) (P11473 whole entry, looked up): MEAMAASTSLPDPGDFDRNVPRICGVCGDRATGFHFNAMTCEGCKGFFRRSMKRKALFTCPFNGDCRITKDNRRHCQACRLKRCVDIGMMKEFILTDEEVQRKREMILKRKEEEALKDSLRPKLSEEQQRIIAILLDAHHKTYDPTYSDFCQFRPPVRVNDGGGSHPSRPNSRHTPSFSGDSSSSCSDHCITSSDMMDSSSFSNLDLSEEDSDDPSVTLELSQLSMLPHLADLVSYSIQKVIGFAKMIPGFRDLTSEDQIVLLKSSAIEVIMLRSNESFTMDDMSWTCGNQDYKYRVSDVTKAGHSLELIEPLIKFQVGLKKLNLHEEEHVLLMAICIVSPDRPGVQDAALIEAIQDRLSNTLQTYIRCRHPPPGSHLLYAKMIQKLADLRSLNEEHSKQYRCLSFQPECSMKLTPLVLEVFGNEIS
Summary of the method: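 VDR-UAS-bla HEK293T cells (2000/well, 2% charcoal-stripped FBS) were treated with titrated compounds plus 1-alpha,25-dihydroxyvitamin D3 (50 nM or 3 nM final) for 16 h at 37 C. CCF4 beta-lactamase fluorescence was read; Hill fits gave IC50.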

[9] = molecular target: Vitamin D3 receptor (Homo sapiens) (UniProt P11473); assay: qHTS assay for small molecule agonists of vitamin D receptor signaling (AID 588543);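 further: 0% = DMSO basal and 100% = reference agonist control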
Summary of the method: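 qHTS in agonist mode: compound titrations stimulate a VDR-driven β-lactamase reporter in HEK293T cells over 16 h at 37 °C. Response normalized to 50 nM 1α,25-dihydroxyvitamin D3 = 100%, DMSO = 0%; Hill fitting gives EC50 and maximal response.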

[10] = qHTS assay for small molecule agonists of retinoid X receptor alpha signaling (AID 588544); details: HEK293T RXRa-UAS-bla, beta-lactamase reporter, 18 h; 530 nm emission
[11] = molecular target: Thyroid hormone receptor beta (Homo sapiens) (UniProt P10828); assay: qHTS assay for small molecule antagonists of thyroid hormone receptor beta signaling (AID 588547; active means well fitted inhibition curve with a large enough effect in the signal ratio, with a control signal flat, not every such curve was filed as active; the % refers to the signal ratio;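 further: cells stimulated with 0.4 nM T3 agonist during compound exposure; series mostly up to about 77 µM; on the % scale 0 is the no-effect control and ±100 the full control effect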); details: TR-UAS-bla HEK293, beta-lactamase ratio, antagonist mode, 18 h
Chain of Thyroid hormone receptor beta (Homo sapiens) (P10828 whole entry, looked up): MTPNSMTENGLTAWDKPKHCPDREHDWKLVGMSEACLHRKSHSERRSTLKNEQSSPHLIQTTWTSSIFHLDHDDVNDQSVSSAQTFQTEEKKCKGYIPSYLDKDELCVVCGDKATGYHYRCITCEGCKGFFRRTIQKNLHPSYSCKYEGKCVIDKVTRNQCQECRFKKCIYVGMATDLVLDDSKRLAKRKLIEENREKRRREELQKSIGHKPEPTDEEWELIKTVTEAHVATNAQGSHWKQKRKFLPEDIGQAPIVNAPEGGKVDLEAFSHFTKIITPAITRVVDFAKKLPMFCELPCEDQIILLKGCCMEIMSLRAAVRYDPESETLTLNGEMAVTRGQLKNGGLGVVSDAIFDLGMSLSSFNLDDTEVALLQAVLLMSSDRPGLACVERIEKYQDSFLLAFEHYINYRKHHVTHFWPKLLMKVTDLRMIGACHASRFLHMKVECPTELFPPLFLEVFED
Summary of the method: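 TR-UAS-bla GripTite HEK293 cells in 2% charcoal/dextran FBS medium were preincubated 4 h at 37 C, given compound (0.59 nM to 92 uM) plus 0.4 nM T3 (final) for 18 h, then CCF4 for 2 h at RT; Hill fit gave IC50.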

[12] = qHTS assay for small molecule activators of the p53 signaling pathway (AID 651743; active means well fitted activation curve with a large enough effect in the signal ratio, not every such curve was filed as active; the % refers to the signal ratio; further: series mostly up to about 92 µM; % of control where 0% means no effect); details: HCT-116 p53RE-bla, beta-lactamase FRET ratio, 16 h; activation: stronger effect = higher value
Summary of the method: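 Agonist-mode quantitative HTS in HCT-116 cells carrying a p53-response-element beta-lactamase reporter; 16 h compound treatment at 37 C, then FRET substrate loading for 2 h at room temperature and fluorescence read.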

[13] = qHTS assay for small molecule disruptors of the mitochondrial membrane potential - 5 hr assay (AID 651755); further: on the % scale 0 is the no-effect control and ±100 the full control effect; nearly all actives have a fitted effect of over 40% in size
Summary of the method: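 Seed HepG2 overnight, add compound, incubate 5 hr at 37C and 5% CO2, stain 30 min with Mito-MPS, then measure monomer (490/535 nm) and aggregate (540/590 nm) fluorescence.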

[14] = molecular target: Tumor necrosis factor (Homo sapiens) (UniProt P01375); assay: qHTS assay to identify small molecules that stimulate Tumor Necrosis Factor-alpha (TNF-alpha) secretion (AID 651757; active means well fitted curve in the direction sought with a large enough effect in the signal ratio; the % refers to the signal ratio; further: 0% is about no effect)
Chain of Tumor necrosis factor (Homo sapiens) (P01375 whole entry, looked up): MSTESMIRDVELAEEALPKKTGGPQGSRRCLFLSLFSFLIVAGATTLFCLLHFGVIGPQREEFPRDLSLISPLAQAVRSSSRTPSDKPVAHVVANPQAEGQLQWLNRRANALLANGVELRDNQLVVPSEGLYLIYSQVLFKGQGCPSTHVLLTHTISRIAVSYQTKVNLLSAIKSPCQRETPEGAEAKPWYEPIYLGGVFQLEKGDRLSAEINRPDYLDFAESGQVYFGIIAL
Summary of the method: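 Human monocytic THP-1 cells are plated, treated with compound and held at 37 C for 17 hrs. Labeled anti-TNF-alpha antibody mixture is then added; after 3 hr at room temperature, TR-FRET signal reports secreted TNF-alpha.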

[15] = qHTS assay for environmental chemicals that activate the Aryl hydrocarbon Receptor (AhR) signaling pathway (AID 651777; active means well fitted curve in the direction sought with a large enough effect; an effect the other way counts as inactive or inconclusive; further: % of control where 0% means no effect; nearly all actives have a fitted effect of over 15% in size); details: 1A2-DRE human hepatoma cells, luciferase, 24 h; activation: stronger effect = higher value
Summary of the method: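 Luminescence read-out: One-Glo added for 30 min at RT after 24 hr compound treatment (37 C, 5% CO2) of human hepatoma cells expressing a DRE/CYP1A2 promoter–luciferase reporter; increased signal indicates AhR activation.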

[16] = molecular target: Nuclear receptor ROR-gamma (Homo sapiens) (UniProt P51449); assay: qHTS assay for small molecule antagonists of the retinoid-related orphan receptor gamma (ROR-gamma) signaling pathway (AID 651802; active means well fitted curve in the direction sought with a large enough effect; an effect the other way counts as inactive or inconclusive;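 further: CHO cells with doxycycline-induced ROR-gamma expression; series mostly up to about 92 µM; on the % scale 0 is the no-effect control and ±100 the full control effect; nearly all actives have a fitted effect of over 60% in size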)
Chain of Nuclear receptor ROR-gamma (Homo sapiens) (P51449 whole entry, looked up): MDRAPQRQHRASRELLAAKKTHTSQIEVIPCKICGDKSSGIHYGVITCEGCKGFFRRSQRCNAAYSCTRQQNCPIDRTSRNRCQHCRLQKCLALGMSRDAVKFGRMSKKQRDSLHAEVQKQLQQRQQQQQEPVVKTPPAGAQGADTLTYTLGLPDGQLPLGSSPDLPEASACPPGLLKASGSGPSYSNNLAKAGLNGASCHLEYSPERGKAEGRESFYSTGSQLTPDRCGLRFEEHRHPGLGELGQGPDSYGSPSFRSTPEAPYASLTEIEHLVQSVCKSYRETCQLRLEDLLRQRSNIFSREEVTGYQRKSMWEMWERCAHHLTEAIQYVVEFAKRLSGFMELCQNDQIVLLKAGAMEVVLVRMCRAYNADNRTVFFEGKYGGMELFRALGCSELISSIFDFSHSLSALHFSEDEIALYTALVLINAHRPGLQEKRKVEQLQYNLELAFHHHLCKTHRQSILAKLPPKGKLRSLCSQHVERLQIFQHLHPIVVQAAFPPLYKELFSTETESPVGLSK
Summary of the method: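 Steps: cells dispensed; compound or DMSO transferred by pin tool; doxycycline added to induce the ROR response element-driven luciferase; plates held 16hr at 37C; ONE-Glo added and luminescence measured.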

[17] = qHTS assay for small molecule antagonists of the retinoid-related orphan receptor gamma (ROR-gamma) signaling pathway - cell viability counter screen (AID 720652; active means well fitted curve in the direction sought with a large enough effect in the repeat runs; an effect the other way counts as inactive or inconclusive;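 further: CHO reporter cells with doxycycline-induced ROR-gamma expression; series mostly up to about 92 µM; compound exposure lasted 16 hr before ATP read; on the % scale 0 is the no-effect control and ±100 the full control effect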)
Summary of the method: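 Steps: seed CHO cells bearing TET-inducible ROR and ROR response element-luciferase; rest 5 hr at 37 C; add compound, then doxycycline; incubate 16 hr; add CellTiter-Glo and read luminescence as ATP-based viability.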

[18] = molecular target: Nuclear receptor subfamily 1 group I member 2 (Rattus norvegicus) (UniProt Q9R1A7); assay: qHTS assay for small molecule activators of the rat pregnane X receptor (rPXR) signaling pathway (AID 651751; call rule not given here; further: 0% is about no effect); details: rPXR reporter cells, luciferase (One-Glo), 24 h
Chain of Nuclear receptor subfamily 1 group I member 2 (Rattus norvegicus) (Q9R1A7 whole entry, looked up): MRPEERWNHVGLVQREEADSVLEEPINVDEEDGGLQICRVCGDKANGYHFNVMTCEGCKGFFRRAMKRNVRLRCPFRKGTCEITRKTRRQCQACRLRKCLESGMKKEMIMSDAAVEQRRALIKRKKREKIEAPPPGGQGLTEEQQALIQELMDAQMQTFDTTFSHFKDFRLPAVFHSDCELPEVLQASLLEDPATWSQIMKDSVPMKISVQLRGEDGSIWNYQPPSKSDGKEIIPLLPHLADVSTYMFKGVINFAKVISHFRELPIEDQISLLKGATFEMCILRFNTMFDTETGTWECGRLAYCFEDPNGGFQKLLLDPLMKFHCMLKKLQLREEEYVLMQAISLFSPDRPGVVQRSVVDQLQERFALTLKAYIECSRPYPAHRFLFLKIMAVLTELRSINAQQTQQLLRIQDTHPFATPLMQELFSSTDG

[19] = qHTS assay for small molecule activators of the human pregnane X receptor (PXR) signaling pathway (AID 720659; call rule not given here; further: 0% is about no effect)
[20] = qHTS assay for small molecule disruptors of the mitochondrial membrane potential - 1 hr assay (AID 651754); further: on the % scale 0 is the no-effect control and ±100 the full control effect; nearly all actives have a fitted effect of over 35% in size
Summary of the method: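 Loss of mitochondrial potential shifts the cationic dye from red mitochondrial aggregates to green cytoplasmic monomers. Cells (HepG2) are treated with compound for 1 hr before a 30 min dye incubation at 37C.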

CCCN(CCC)C(=O)SCC
-2.35% and -18.5%: max response [10]
inactive: Potency [1] | Potency [2] | Potency [3] | Potency [4] | Potency [5] | activation [6] 1.32% and 12.8% | outcome [7] | outcome [8] | outcome [9] | activity change % (negative = inhibition) [11] 0.19% and 8.86% | activation [12] 0.439% and 11.8% | Potency [13] | outcome [14] | activation [15] 0.446% and -0.849% | Potency [16] | Potency [17] | max response [18] 5.19% and 0.741% | outcome [19]

ClCCCl
inactive: Potency [1] | Potency [2] | Potency [3] | Potency [4] | Potency [5] | activation [6] -0.189% and 0.123% and 2.5% | outcome [7] | outcome [8] | outcome [9] | activity change % (negative = inhibition) [11] 4.14% and 2.63% and 8.67% | activation [12] 0.154% and -1.95% and -0.964% | Potency [20] | Potency [13] | outcome [14] | activation [15] 0.113% and 1.25% and 1.3% | Potency [16] | Potency [17] | max response [18] 1.44% and 0.0885% and 1.57% | outcome [19]
-4.78% and -12% and 1.75%: max response [10]

C/C=C\c1ccc(OC)cc1
inactive: Potency [2] | Potency [3] | outcome [7] | activity change % (negative = inhibition) [11] 20.9% | outcome [14] | activation [15] -0.657% | Potency [16] | Potency [17] | max response [18] 5.64% | outcome [19]
-9.52%: max response [10]

c1ccccc1
inactive: Potency [1] | Potency [2] | Potency [3] | Potency [4] | Potency [5] | activation [6] -2.25% [middle of 4 runs] | outcome [7] | outcome [8] | outcome [9] | activation [12] 0.891% [middle of 4 runs] | Potency [20] | Potency [13] | outcome [14] | Potency [16]

C1OCOCO1
inactive: Potency [1] | Potency [2] | Potency [3] | activation [6] 3.41% | outcome [7] | activity change % (negative = inhibition) [11] 5.08% | activation [12] -3.32% | Potency [20] | Potency [13] | outcome [14] | activation [15] -0.144% | Potency [16] | Potency [17] | max response [18] -2.23% | outcome [19]
-5.21%: max response [10]

CC(C)=CCCC(C)CCO (centres undefined)
-10.2% and -2.4%: max response [10]
inactive: Potency [1] | Potency [2] | Potency [3] | Potency [4] | Potency [5] | activation [6] 0.913% and 4.62% | outcome [7] | activity change % (negative = inhibition) [11] -8.9% and -1.71% | activation [12] 0.545% and -1.78% | Potency [20] | Potency [13] | outcome [14] | activation [15] -0.0827% and -0.667% | Potency [16] | Potency [17] | max response [18] -5.01% and 0.846% | outcome [19]

CN(C)CCCCCCN(C)C
inactive: Potency [1] | Potency [2] | Potency [3] | outcome [7] | outcome [8] | outcome [9] | activity change % (negative = inhibition) [11] 5.32% | activation [12] -2.74% | Potency [20] | Potency [13] | outcome [14] | activation [15] 1.69% | Potency [17]
-13.8%: max response [10]

CC1=CC(C)(C)Nc2ccccc21
inactive: Potency [2] | Potency [3] | Potency [4] | Potency [5] | outcome [7] | outcome [8] | outcome [9] | activity change % (negative = inhibition) [11] -25% | activation [12] -2.38% and -0.537% | Potency [20] | Potency [13] | outcome [14] | activation [15] 1.47% and 1.06% | Potency [16] | Potency [17]
10 µM (active) and inactive: Potency [1]
-19.9% and -2.04%: max response [10]

O=C(O)c1ccc(O)cc1O
inactive: Potency [1] | Potency [2] | Potency [3] | activation [6] 0.41% and -0.627% | outcome [7] | outcome [8] | outcome [9] | activity change % (negative = inhibition) [11] 0.5% and 23.9% | activation [12] -0.261% and 0.22% | Potency [20] | Potency [13] | outcome [14] | activation [15] 0.974% and 0.552% | Potency [16] | Potency [17] | max response [18] 10.9% and 2.3% | outcome [19]
-5.03% and -19.7%: max response [10]

COC(=O)c1ccc(C)cc1
inactive: Potency [1] | Potency [2] | Potency [4] | activation [6] -15.8% | outcome [8] | outcome [9] | activity change % (negative = inhibition) [11] -22.1% and -12.5% | activation [12] 2.24% and -1.53% | Potency [20] | Potency [13] | outcome [14] | activation [15] -1.02% and 0.0239% | Potency [16] | Potency [17] | max response [18] 1.84% and -0.952% | outcome [19]
8.76% and -8.45%: max response [10]
